Assay results from paper PMC12431657, “Discovery and mechanistic insights of dibenzoylmethane as a broad spectrum inhibitor of coronavirus” (PLOS Pathogens, 2025).
Counter-ions that a name gives are not always drawn. Like-named read-outs stand apart in the source and are kept apart here. In all, about 3,300 compounds went through this assay and about 60 (2%) showed an effect of 50% or more. The sample holds strong results, similar compounds and a random draw of the others, so the mix is not that of the screen.

Test system: HCoV-OC43
Set-up: species or system RD; HTS, protection from HCoV-OC43 induced cell death, luminescent cell viability (CellCounting-Lite 2.0), inhibition rate
Settings: 24 h post infection, 1 h compound pre-incubation, 10 µM, inhibitor

| Compound | OC43 Inhibition rate | OC43 Inhibition rate (OC43 Inhibition rate, 24 h) |
| --- | --- | --- |
| COc1cc([C@@H]2[C@H]3CO[C@@]4(O)C(=O)[C@@H]2C=C([C@H]2Oc5cc(O)cc(O)c5C(=O)[C@@H]2O)[C@@H]34)ccc1O [Silydianin] | -0.1% | – |
| O=C(/C=C/c1ccccc1)OCc1ccccc1 [Benzyl cinnamate] | 2% | – |
| O=C(CCc1ccc(O)cc1)c1c(O)cc(O)cc1O [Phloretin] | -0.3% | – |
| O=C(CCCCCCCCc1ccc(O)c(O)c1)c1c(O)cccc1O [Malabaricone C] | 12.2% | – |
| O=C(CCCCCCCCc1ccc(O)cc1)c1c(O)cccc1O [Malabaricone B] | 54% | – |
| CCCCCCCCCCCCCCCCCCCCC [Heneicosane] | -0.3% | – |
| CO[C@H]1[C@@H](O)[C@H](O[C@@H]2[C@@H](C)O[C@@H](O[C@H]3CC[C@@]4(C)[C@@H](CC[C@@]56O[C@@]57CC[C@@H](C(C)=O)[C@@]7(C)[C@H](OC(C)=O)[C@@H](OC(=O)c5ccccc5)[C@H]46)C3)C[C@H]2OC)O[C@H](C)[C@H]1O [Tenacissoside I] | -4% | – |
| Cc1ccc(O)c(O)c1 [4-Methylcatechol] | -0.9% | – |
| COc1cc(O)c(C(=O)/C=C/c2ccc(O)cc2)c(OC)c1 [Flavokawain C] | 4.2% | – |
| COc1cc(O)c(C(=O)/C=C/c2ccccc2)c(O)c1 [Pinostrobin chalcone] | 0% | – |
| COc1cc(O)c(C(=O)/C=C/c2ccccc2)c(OC)c1 [Flavokawain B] | 58.3% | – |
| O=C(N[C@@H](c1ccccc1)[C@@H](O)C(=O)O)c1ccccc1 [N-Benzoyl-(2R,3S)-3-phenylisoserine] | 0.3% | – |
| C/C=C(/C)C(=O)O [Angelic acid] | -0.3% | – |
| CCOC(=O)/C=C/c1ccccc1 [Ethyl cinnamate] | -1.2% | – |
| CC(=O)OC/C1=C/C[C@H]2[C@@H](/C=C(\C)C(=O)[C@@]3(OC(C)=O)C[C@H](C)[C@H](OC(=O)c4ccccc4)[C@@H]3[C@H]1OC(C)=O)C2(C)C [Euphorbia factor L7b] | 8.6% | – |
| CC(=O)OC/C1=C\[C@H]2[C@@H](OC(=O)/C=C/c3ccccc3)[C@@H](C)C[C@]2(OC(C)=O)C(=O)/C(C)=C/[C@@H]2[C@H](CC1)C2(C)C [Euphorbia factor L7a] | 75.3% | – |
| COc1cccc(-c2oc3ccccc3c(=O)c2O)c1 [3'-Methoxyflavonol] | -2% | – |
| O[C@H]1[C@H]2c3cc4c(cc3CN3CCC(=C[C@@H]1O)[C@H]23)OCO4 [Lycorine] | 60.9% | – |
| c1cc2c(c3c1CC1c4cc5c(cc4CCN1C3)OCO5)OCO2 (racemic) [(±)-Stylopine] | -0.3% | – |
| O[C@H]1[C@H]2c3cc4c(cc3CN3CC[C@H](C[C@@H]1O)[C@H]23)OCO4 [Dihydrolycorine] | 0% | – |
| OCc1cccc2ccccc12 [1-Naphthalenemethanol] | 2.9% | – |
| CC(C)=CCC[C@](C)(O[C@@H]1O[C@H](CO)[C@@H](O)[C@H](O)[C@H]1O)[C@H]1CC[C@]2(C)[C@@H]1[C@H](O)C[C@@H]1[C@@]3(C)CC[C@H](O)C(C)(C)[C@@H]3CC[C@]12C [Ginsenoside C-K] | 38.7% | – |
| COc1cc(/C=C/C(=O)OC[C@H]2O[C@H](O[C@]3(CO)O[C@H](CO)[C@@H](O)[C@@H]3O)[C@H](O)[C@@H](O)[C@@H]2O)cc(OC)c1O [Sibiricose A1] | 2.3% | – |
| COc1ccc2cc1Oc1ccc(cc1)C[C@H]1c3cc(c(OC)cc3CCN1C)Oc1c(OC)c(OC)cc3c1[C@H](C2)N(C)CC3 [tetrandrine] | 79.7% | – |

| Compound | OC43 Inhibition rate | OC43 Inhibition rate (OC43 Inhibition rate, 24 h) |
| --- | --- | --- |
| COc1ccc2cc1Oc1ccc(cc1)C[C@H]1c3cc(c(OC)cc3CCN1C)Oc1c(O)c(OC)cc3c1[C@H](C2)N(C)CC3 [Fangchinoline] | 41.6% | – |
| COc1cc2c3cc1Oc1c(OC)c(OC)cc4c1[C@@H](Cc1ccc(O)c(c1)Oc1ccc(cc1)C[C@@H]3N(C)CC2)N(C)CC4 [Berbamine] | 0% | – |
| Oc1ccc(CC2NCCc3cc(O)c(O)cc32)cc1 (centres unmarked) [Higenamine (hydrochloride)] | 0.1% | – |
| Oc1ccc2[nH]ccc2c1 [5-Hydroxyindole] | 1.1% | – |
| COc1c2c(cc3oc(CO)cc(=O)c13)O[C@H](C(C)(C)O)C2 [Cimifugin] | 0.3% | – |
| OC1COC(O)CO1 (centres unmarked) [1,4-Dioxane-2,5-diol] | 1.3% | – |
| COc1c(C(C)C)cc2c(c1O)[C@@]1(C(=O)O)CCCC(C)(C)[C@@H]1CC2 [12-O-Methylcarnosic acid] | 54.1% | – |
| CC(C)c1cc2c(c(O)c1O)[C@@]13CCCC(C)(C)[C@@H]1C[C@@H]2OC3=O [Carnosol] | -0.4% | – |
| CC(C)c1ccc2c(c1)CC[C@H]1[C@](C)(C(=O)O)CCC[C@]21C [Dehydroabietic acid] | -0.5% | – |
| COc1cc(C=CC(=O)O)cc(OC)c1O (stereo in doubt) [Sinapinic acid] | 1.1% | – |
| CCn1cc(C(=O)O)c(=O)c2ccc(C)nc21 [Nalidixic acid] | 0.1% | – |
| NC1CCN(c2nc3c(cc2F)c(=O)c(C(=O)O)cn3-c2ccc(F)cc2F)C1 (centres unmarked) [Tosufloxacin (tosylate hydrate)] | 58.8% | – |
| O=C(O)C(O)c1ccc(O)c(O)c1 (centres unmarked) [3,4-Dihydroxymandelic acid] | -0.2% | – |
| CC(C)=CCC/C(C)=C/Cc1cc(-c2coc3cc(O)ccc3c2=O)ccc1O [Corylifol A] | -2.2% | – |
| CCCC(=O)C(=O)O [2-Oxovaleric acid] | -0.9% | – |
| COc1ccc(/C=C/C(=O)O)cc1 [4-Methoxycinnamic acid] | – | -0.5% |
| CSCC[C@H](NC(C)=O)C(=O)O [N-Acetyl-L-methionine] | 0.8% | – |
| C[C@@H]1CC[C@@]2(OC1)O[C@H]1C[C@H]3[C@@H]4CC=C5C[C@@H](O)C[C@@H](O[C@@H]6O[C@H](C)[C@H](O)[C@H](O[C@@H]7OC[C@@H](O)[C@H](O)[C@H]7O)[C@H]6O[C@@H]6O[C@H](CO)[C@@H](O)[C@H](O)[C@H]6O)[C@]5(C)[C@H]4CC[C@]3(C)[C@H]1[C@@H]2C [Saponin C, from Liriope muscari] | 66.4% | – |
| C[C@@H]1CC[C@@]2(OC1)O[C@H]1C[C@H]3[C@@H]4CC=C5C[C@@H](O)C[C@@H](O[C@@H]6O[C@H](C)[C@H](O)[C@H](O[C@@H]7OC[C@@H](O)[C@H](O)[C@H]7O)[C@H]6O[C@@H]6O[C@@H](C)[C@H](O)[C@@H](O)[C@H]6O)[C@]5(C)[C@H]4CC[C@]3(C)[C@H]1[C@@H]2C [Ophiopogonin D'] | – | -0.3% |
| C[C@@H]1CC[C@@]2(OC1)O[C@H]1C[C@H]3[C@@H]4CC=C5C[C@@H](O[C@@H]6O[C@H](CO)[C@@H](O)[C@H](O)[C@H]6O[C@@H]6O[C@@H](C)[C@H](O)[C@@H](O)[C@H]6O)CC[C@]5(C)[C@H]4CC[C@]3(C)[C@H]1[C@@H]2C [Prosapogenin A] | -12% | – |
| C[C@H]1CC[C@@]2(OC1)O[C@H]1C[C@H]3[C@@H]4CC=C5C[C@@H](O[C@@H]6O[C@H](CO)[C@@H](O)[C@H](O[C@@H]7OC[C@@H](O)[C@H](O)[C@H]7O)[C@H]6O[C@@H]6O[C@@H](C)[C@H](O)[C@@H](O)[C@H]6O)CC[C@]5(C)[C@H]4CC[C@]3(C)[C@H]1[C@@H]2C [Liriope muscari baily saponins C] | 66.1% | – |
| C[C@@H]1CC[C@@]2(OC1)O[C@H]1C[C@H]3[C@@H]4CC=C5C[C@@H](O)C[C@@H](O[C@@H]6O[C@H](C)[C@H](O)[C@H](O[C@@H]7OC[C@@H](O)[C@H](O)[C@H]7O)[C@H]6O[C@@H]6O[C@@H](C)[C@H](O)[C@@H](O)[C@H]6O)[C@]5(C)[C@H]4CC[C@]3(C)[C@H]1[C@@H]2C [Ophiopogonin D] | – | 1.6% |
| C[C@@H]1CC[C@@]2(OC1)O[C@H]1C[C@H]3[C@@H]4CC=C5C[C@@H](O[C@@H]6O[C@H](CO)[C@@H](O)[C@H](O[C@@H]7O[C@H](CO)[C@@H](O)[C@H](O)[C@H]7O)[C@H]6O[C@@H]6O[C@@H](C)[C@H](O)[C@@H](O)[C@H]6O)CC[C@]5(C)[C@H]4CC[C@]3(C)[C@H]1[C@@H]2C [Gracillin] | 7% | – |
| C[S+]([O-])CCCC/C(=N\OS(=O)(=O)O)S[C@@H]1O[C@H](CO)[C@@H](O)[C@H](O)[C@H]1O (some centres unmarked) [Glucoraphanin] | -2.3% | – |

| Compound | OC43 Inhibition rate | OC43 Inhibition rate (OC43 Inhibition rate, 24 h) |
| --- | --- | --- |
| CC(C)=CCC[C@](C)(O)[C@H]1CC[C@]2(C)[C@@H]1[C@H](O)C[C@@H]1[C@@]3(C)CC[C@H](O)C(C)(C)[C@@H]3[C@@H](O[C@@H]3O[C@H](CO)[C@@H](O)[C@H](O)[C@H]3O[C@@H]3OC[C@@H](O)[C@H](O)[C@H]3O)C[C@]12C [Notoginsenoside R2] | 0.5% | – |
| CSSSC [Dimethyl trisulfide] | -0.3% | – |
| COc1ccc2cc3[n+](cc2c1O)CCc1cc2c(cc1-3)OCO2 [Berberrubine (chloride)] | -0.4% | – |
| CC1(C)O[C@H]1COc1c2ccoc2cc2oc(=O)ccc12 [Oxypeucedanin] | 0.5% | – |
| C[C@@H]1O[C@@H](O[C@@H]2C(=O)c3c(O)cc(O)cc3O[C@@H]2c2ccc(O)c(O)c2)[C@H](O)[C@H](O)[C@H]1O [Isoastilbin] | 4.2% | – |
| C/C=C/C[C@@H](C)[C@@H](O)[C@H]1C(=O)N[C@@H](C(C)C)C(=O)N(C)CC(=O)N(C)[C@@H](CC(C)C)C(=O)N[C@@H](C(C)C)C(=O)N(C)[C@@H](CC(C)C)C(=O)N[C@@H](C)C(=O)N[C@H](C)C(=O)N(C)[C@@H](CC(C)C)C(=O)N(C)[C@@H](CC(C)C)C(=O)N(C)[C@@H](C(C)C)C(=O)N1C [Cyclosporin D] | 68% | – |
| O=C1O[C@H]([C@@H](O)CO)C(O)=C1OP(=O)(O)O [L-Ascorbic acid 2-phosphate (trisodium)] | 9.8% | – |
| CCCCCCCCCCCCCCCCCCC(=O)O [Nonadecanoic acid] | -0.5% | – |
| COC(=O)C1=C(O)c2ccccc2C(=O)[C@]1(CC=C(C)C)C1=CC(=O)c2ccccc2C1=O [Rubipodanone A] | 58.8% | – |
| CC(C)=CCC1=C(O)C(=O)c2ccccc2C1=O [Lapachol] | 27.9% | – |
| CC(C)=CCC1=CC(=O)c2ccccc2C1=O [Deoxylapachol] | 3.8% | – |
| Nc1ncnc2c1ncn2[C@@H]1O[C@H](COP(=O)(O)O)[C@@H](O)[C@H]1O [Adenosine monophosphate] | – | 0% |
| C1CCN2C[C@H]3C[C@H](CN4CCCC[C@@H]34)[C@H]2C1 [(+)-Sparteine] | – | 6% |
| C=C(C)[C@H](CC=C(C)C)Cc1c(O)cc(O)c2c1O[C@H](c1ccc(O)cc1O)CC2=O [sophoraflavanone G] | 39.8% | – |
| C=C(C)[C@H](CC=C(C)C)Cc1c(O)cc(OC)c2c1O[C@H](c1ccc(O)cc1O)CC2=O [Kurarinone] | 0% | – |
| C=C(C)[C@H](CC=C(C)C)Cc1c(O)cc(OC)c2c1O[C@H](c1ccc(O)cc1OC)CC2=O [(2S)-2'-Methoxykurarinone] | 98.5% | – |
| CC1(C)CC[C@]2(C(=O)O[C@@H]3O[C@H](CO)[C@@H](O)[C@H](O)[C@H]3O)CC[C@]3(C)C(=CC[C@@H]4[C@@]5(C)CC[C@H](O[C@@H]6O[C@H](C(=O)O)[C@@H](O)[C@H](O)[C@H]6O[C@H]6OC[C@@H](O)[C@H](O)[C@H]6O)C(C)(C)[C@@H]5CC[C@]43C)[C@@H]2C1 [Pseudoginsenoside RT1] | 0.7% | – |
| O=c1c2cc(O[C@@H]3O[C@H](CO)[C@@H](O)[C@H](O)[C@H]3O)c(O)cc2oc2cc(O)c([C@@H]3O[C@H](CO)[C@@H](O)[C@H](O)[C@H]3O)c(O)c12 [Neomangiferin] | 3% | – |
| COC[C@@H](Cc1ccc(OC)c(OC)c1)[C@@H](COC)Cc1ccc(OC)c(OC)c1 [Phyllanthin] | 0.2% | – |
| CC1=C[C@]23C(=O)[C@@H](C=C4COC(C)(C)O[C@H]4C2(O)[C@H]1O)[C@H]1[C@@H](C[C@H]3C)C1(C)C (some centres unmarked) [Ingenol-5,20-acetonide] | -2.5% | – |
| C/C=C(/C)C(=O)O[C@H]1C(C)=C[C@]23C(=O)[C@@H](C=C(CO)[C@@H](O)[C@]12O)[C@H]1[C@@H](C[C@H]3C)C1(C)C [Ingenol Mebutate] | 1.1% | – |
| C/C=C(/C)C(=O)O[C@H]1C(C)=C[C@]23C(=O)[C@@H](C=C4COC(C)(C)O[C@H]4[C@]12O)[C@H]1[C@@H](C[C@H]3C)C1(C)C [Ingenol-5,20-acetonide-3-O-angelate] | 69.8% | – |
| Cc1cc(=O)c2c(O)c3c(cc2o1)OC(C)(C)[C@@H](O[C@@H]1O[C@H](CO)[C@@H](O)[C@H](O)[C@H]1O)C3 [Sec-O-Glucosylhamaudol] | -0.4% | – |
